Source: PubChem (National Center for Advancing Translational Sciences (NCATS))
Only some compounds are listed: those with a hit (about 19% of all), similar ones and a draw of the others.
HepG2 viability – HepG2 cytotoxicity, counter-screen for TGF-b inhibitors; HepG2 CAGA-GFP viability, ATP luminescence, 18 h; Potency, µM (doses to about 46.1 µM), usual class: cytotoxic; hit rate 0.76% among 410,000; AID 588856
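HepG2 CAGA-GFP cells (1000/well, DMEM with 1% FBS) received compound, then TGF-beta at 500 pg/mL final, and were incubated 18 hours at 37 degrees C. Viability was read by CellTiter-Glo luminescence. Media-only wells were set as complete cell-killing and DMSO as no toxicity.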
TGFb inhibitor – TGF-b pathway inhibition; Potency, µM (series often up to 46.1 µM), usual class: inhibitors; HepG2 CAGA-GFP TGF-b/SMAD3 reporter, GFP fluorescence, 18 h; TGF-beta stimulated, 500 pg/mL final; hit rate 1.2% among 410,000; note: nearly all actives have a fitted effect of over 65% in size
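Inhibition of TGF-beta-driven CAGA-GFP reporter expression in HEPG2 cells is measured by cellular GFP fluorescence after 18 h stimulation with 500 pg/mL recombinant TGF-beta in 1% FBS medium at 37 degrees C.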
DT40 TDP1 no CPT – qHTS for Inhibitors of human tyrosyl-DNA phosphodiesterase 1 (TDP1): qHTS in cells in absence of CPT; DT40 Tdp1-/- hTDP1 cells, no CPT, ATP luminescence, 48 h; Potency, µM (doses to about 46.2 µM), usual class: inhibitors; hit rate 15% among 420,000; note: nearly all actives have a fitted effect of over 55% in size
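Camptothecin absent (DMSO only). Human TDP1-complemented DT40 knockout cells, 400 cells/well, 37 °C for minimum 48 hr; ATP measured via CellTiter-Glo, 30 min dark incubation, luminescence.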
IL-1B inflam inh – inhibitors of inflammasome signaling (IL-1 beta secretion) | THP-1 LPS/ATP IL-1B secretion, AlphaLISA, 16 h; hits give low values | activity change, % at 57.5 µM | hit rate 4.7% among 360,000 | AID 743279; in the data active = activity change below about -50%; inconclusive = mostly about -30% to -49%
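Secreted IL-1B measured by AlphaLISA bead assay after 16 h compound exposure of THP-1 cells; compounds (final up to 57.5 uM) added 1 h before LPS (250 ng/mL) and ATP (1.25 mM) stimulation; lower signal means less secretion.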
TDP1 block – inhibitors of human tyrosyl-DNA phosphodiesterase TDP1; Q9NUW8; AID 485290; recombinant TDP1, AlphaScreen DNA substrate cleavage; Potency, µM (highest dose often 130 µM), most hits filed as inhibitors; hit rate 0.28% among 350,000; note: nearly all actives have a fitted effect of over 40% in size
Target sequence (Q9NUW8 whole entry, looked up): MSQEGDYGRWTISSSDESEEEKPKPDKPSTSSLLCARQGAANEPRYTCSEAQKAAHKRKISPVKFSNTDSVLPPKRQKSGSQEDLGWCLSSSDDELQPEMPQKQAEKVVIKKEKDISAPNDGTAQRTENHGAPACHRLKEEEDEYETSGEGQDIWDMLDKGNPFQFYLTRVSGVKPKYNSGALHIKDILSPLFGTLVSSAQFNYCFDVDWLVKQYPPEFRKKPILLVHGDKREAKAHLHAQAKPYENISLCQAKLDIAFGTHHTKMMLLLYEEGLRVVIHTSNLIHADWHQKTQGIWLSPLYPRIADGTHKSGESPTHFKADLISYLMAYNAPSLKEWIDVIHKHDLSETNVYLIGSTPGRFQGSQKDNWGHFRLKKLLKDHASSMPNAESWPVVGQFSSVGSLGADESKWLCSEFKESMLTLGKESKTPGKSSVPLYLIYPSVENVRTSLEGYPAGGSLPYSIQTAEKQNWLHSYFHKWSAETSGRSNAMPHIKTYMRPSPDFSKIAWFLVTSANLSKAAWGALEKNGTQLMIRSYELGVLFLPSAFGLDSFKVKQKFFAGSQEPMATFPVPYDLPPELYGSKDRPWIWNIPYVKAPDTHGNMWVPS
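Tdp1 1 nM final; 15 min RT w/ cpd; substrate 15 nM, 5 min; beads 10 ug/ml, 10 min; AlphaScreen read. Neg ctrl: no enzyme.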
TDP1 cell CPT – DT40-hTDP1 cell growth loss with CPT | chicken DT40 Tdp1-/-;hTDP1 cells + 20 nM CPT, ATP luminescence, 48 h | Potency, µM (top dose mostly 46.2 µM), actives largely listed as inhibitors | hit rate 12% among 420,000; note: nearly all actives have a fitted effect of over 55% in size
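Chicken DT40 Tdp1-/- cells complemented with human TDP1, 400 cells/well, exposed to compounds plus 20 nM camptothecin for at least 48 h at 37 C; viability read as ATP content by CellTiter-Glo luminescence.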
A number is an active result; - = inactive; ? = inconclusive; . = no result given; [ ] = remark or other dose. Unless noted, calls come from the whole dose curve; as a rule, active = well fitted curve in the direction sought with a large enough effect; inconclusive = small, poorly fitted or top-dose-only effect, or another doubt; inactive = no such curve, though single readings can be large; an effect the other way counts as inactive or inconclusive.

SMILES	HepG2 viability	TGFb inhibitor	DT40 TDP1 no CPT	IL-1B inflam inh	TDP1 block	TDP1 cell CPT
COC(=O)[C@@]1(Cc2ccc(F)cc2)[C@H]2c3cc(C(=O)N(C)C)n(CCCNc4ccc(C(F)(F)F)cc4Cl)c3C[C@H]2CN1C(=O)c1ccccc1	.	.	.	.	-	.
Cc1ccc(C)c(Cn2c(=O)n(CCCCCC(=O)NCc3ccc4c(c3)OCO4)c(=O)c3sccc32)c1	-	-	?	.	-	?
Cc1ccc2cc(CN(CCN3CCCC3)C(=O)Nc3ccc(F)cc3)c(=O)[nH]c2c1C	-	-	18.4µM	?	-	23.1µM
O=C(O)c1ccc(NC2=C(N3CCOCC3)C(=O)c3ccccc3C2=O)cc1	-	-	?	-	-	?
O=C(Nc1ccccc1)c1cc(S(=O)(=O)Nc2cccnc2)ccc1Cl	-	-	-	-	-	-
CS(=O)(=O)c1cccc(-c2nnc(NC(=O)c3ccc4c(c3)OCCO4)o2)c1	-	-	?	.	-	?
CC(=O)N[C@@H](Cc1c[nH]c2ccccc12)C(=O)NCc1ccccc1	-	-	-	-	-	-
CCOC(=O)c1ccc(NC(=O)COc2cc3oc(=O)c(CC(C)O)c(C)c3cc2Cl)cc1 (stereo not drawn)	-	-	-	-	.	-
CCOC(=O)Cc1csc(NC(=O)c2ccc(Cl)nc2)n1	-	-	23µM	-	-	?
Cc1cc(C)c2c(n1)nn1c(C)c(CCC(=O)Nc3ccc(C)c(Cl)c3)c(C)nc21	-	.	?	.	-	-
CCN(C/C=C/C#CC(C)(C)C)Cc1cccc(OCc2cc(-c3ccsc3)cs2)c1	.	.	.	.	-	.
COc1cc(C(=O)O/N=C(\N)c2ccncc2)cc(OC)c1OC	-	-	?	-	-	?
CN(C)c1ccc(CN(Cc2ccco2)C(=O)c2ccco2)cc1	-	-	?	-	-	?
CN(CCc1ccccn1)Cc1ccc(Cl)c(Cl)c1	-	-	-	-	.	-
Cn1c(=O)c2nc(Cl)c(-c3ccccc3)nc2n(C)c1=O	-	-	?	-	-	-
CC(=O)c1cc2c(cc1NC(=O)C1CN(C(C)=O)c3ccccc3O1)OCO2 (stereo not drawn)	-	?	20.6µM	-	-	14.6µM
CCc1ccc(C2C3=C(CC(C)(C)CC3=O)OC3=C2C(=O)CC(C)(C)C3)cc1	-	-	23µM	-	-	?
COc1ccccc1CN(C)C(=O)COC(=O)c1c(C)noc1C	-	-	-	-	-	-
CC(=O)c1cccc(OC(=O)C2=CC=CN3CCS(=O)(=O)N=C23)c1	-	-	-	-	-	-
O=C(NCc1ccc(Cl)s1)C1CCC(=O)N(CCc2cccc(F)c2)C1 (stereo not drawn)	-	-	-	-	-	-
CCOc1nc2ccccc2cc1/C=C/C(=O)O	-	-	-	-	-	-
CN1CCN(c2ccnc(-c3ccc(N(C)C)cc3)n2)CC1	.	.	23.1µM	.	.	23.1µM
O=C(Nc1c2ccccc2nc2ccccc12)C(Cl)(Cl)Cl	-	?	23µM	?	-	16µM
O=C(/C=C/c1ccccc1[N+](=O)[O-])OCC(=O)N1CCN(c2ccccc2)CC1	-	-	?	-	.	20.6µM
Cc1cccc(-n2cnc3cc(C(=O)N4CCc5ccccc54)ccc32)c1	-	?	?	-77	-	-
SMILES	HepG2 viability	TGFb inhibitor	DT40 TDP1 no CPT	IL-1B inflam inh	TDP1 block	TDP1 cell CPT
Cc1ccccc1-c1csc(C(C)(O)c2ccccc2)n1 (stereo not drawn)	-	-	-	-	.	-
COC(=O)[C@@]1(Cc2ccc(F)cc2)[C@H]2c3cc(C(=O)N4CCCC4)n(Cc4ccccc4)c3C[C@H]2CN1C(=O)c1ccccc1	.	.	23µM	-51	-	?
CC(C)(C)OC(=O)N1CCC(C(=O)Nc2cccc(C(=O)NCCCCc3ccccc3)c2)CC1	-	-	?	-	.	?
CCc1ccc(OCC(=O)NC(NC(=S)Nc2ccc(Cl)cc2)C(Cl)(Cl)Cl)cc1 (stereo not drawn)	8.9µM	7.1µM	13µM	-	-	15µM
Cc1ccc(C(=O)c2oc3ccccc3c2NC(=O)COc2ccc(C(C)(C)C)cc2)cc1	-	-	-	.	-	-
COc1ccc(C2CCCN2C(=S)Nc2cccc(C)c2)cc1OC (stereo not drawn)	-	-	?	-	-	?
COc1cc2cc(C#N)c(SCC(=O)OC(C)C)nc2cc1OC	-	-	?	.	-	?
CCN(CC)CCOC(=O)c1ccc(N/C=C(/C#N)c2nc(-c3ccc(OC)c(OC)c3)cs2)cc1	-	-	4.6µM	-	.	-
COc1ccc2nc3sc(C(=O)N4CCN(c5ccccc5)CC4)cc3cc2c1	-	-	-	.	-	-
COc1ccc(CNC(=O)CC2N=C3c4ccccc4N=C(SCC(=O)Nc4ccc(C(C)C)cc4)N3C2=O)cc1 (stereo not drawn)	-	-	-	.	-	-
COc1ccc(N2CCN(C(=O)CCc3c(C)nc4cc(-c5ccc(OC)cc5OC)nn4c3C)CC2)cc1	-	-	16.4µM	.	-	20.6µM
Cn1cc(-c2csc(C(C)(O)c3cccnc3)n2)cn1 (stereo not drawn)	2.2µM	-	-	-	.	-
COCC(=O)N1c2nc(C(C)C)nn2C2(CCCCC2)[C@@H]2CCCC[C@@H]21	-	-	2.91µM	.	-	2.91µM
COc1ccc(CNc2nc(NCc3ccc(OC)cc3)n(C(C)=O)n2)cc1	-	-	-	-	-	-
Cc1ccc2oc(-c3ccc(C)c(NC(=O)COc4ccc(Cl)cc4C)c3)nc2c1	-	-	-	.	.	-
CC(=O)c1cn(CC(=O)NCc2ccc3c(c2)OCO3)c2ccccc12	-	-	13µM	-	-	13µM
Cc1ccc2c(=O)cc(C(=O)Nc3c(C(=O)c4ccc(F)cc4)oc4ccccc34)oc2c1C	-	-	-	.	-	-
CSc1nc2ccccc2n1CC(=O)Nc1cc(C(F)(F)F)ccc1N1CCOCC1	-	?	16.4µM	-	-	20.6µM
Cc1nc2c(n1C1CCCCC1)C(=O)c1ccccc1C2=O	-	?	15µM	-	-	21µM
CCN(CC)C(=O)[C@H]1CC(CC(=O)NCC23CC4CC(CC(C4)C2)C3)C(=O)N2CCc3c([nH]c4ccccc34)[C@]12C (stereo partly drawn)	-	-	8.2µM	?	-	16.4µM
Cc1ccccc1NC(=O)CN1C(=O)COc2ccc(S(=O)(=O)N3CCCC3)cc21	-	-	-	-	-	-
COc1cccc(/C=N/n2c(SC)nnc2-c2ccccc2)c1O	-	-	16µM	-	-	10µM
